# Source: PubChem BioAssay (NCI)
# This is part of a sample that, as a whole, favours compounds with a hit. Of some 79,000 tested, about 15% had one in any assay. Values without a mark were called inactive. Calls of active or inactive are those of the source. Rule as the data show it: active = growth inhibition above about 70%; inactive = the rest.
# Tests used:
# [1] = NCI Yeast Anticancer Drug Screen. Data for the rad52 strain (AID 147);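 also: 0% = growth of vehicle-treated control cultures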; settings: S. cerevisiae rad52 mutant growth inhibition, stronger effect = higher value
# In short: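 Vehicle-treated cultures served as the reference for growth inhibition of compound-exposed yeast bearing a DNA repair mutation.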
# [2] = NCI Yeast Anticancer Drug Screen. Data for the wt1 strain (AID 149);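 also: 0% = growth of vehicle-treated wt1 cultures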; settings: S. cerevisiae wt1 strain (SPY 50644) growth inhibition, stronger effect = higher value
# In short: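 The wt1 strain was treated with compounds, and growth was compared with vehicle-treated cultures to give inhibition.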
# [3] = NCI Yeast Anticancer Drug Screen. Data for the rad50EPP+ strain (AID 151);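 also: 0% = growth of vehicle-treated control cultures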; settings: S. cerevisiae rad50 mutant strain, stronger effect = higher value
# In short: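 In this screen, rad50EPP+ yeast were exposed to compounds. Growth inhibition was scored against vehicle-treated controls.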
# [4] = NCI Yeast Anticancer Drug Screen. Data for the mgt1 strain (AID 153); settings: S. cerevisiae mgt1 mutant growth inhibition, stronger effect = higher value
# In short: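 mgt1 strain exposed; growth vs vehicle control recorded as inhibition.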
# [5] = NCI Yeast Anticancer Drug Screen. Data for the rad50 strain (AID 155);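 also: 0% = growth of vehicle-only cultures of the same strain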; settings: S. cerevisiae rad50 strain growth inhibition, stronger effect = higher value
# In short: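 Cells are treated with compound, grown, and their growth is then scored against vehicle-only cultures of the same repair-deficient yeast strain.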
# [6] = NCI Yeast Anticancer Drug Screen. Data for the mec2-1 strain (AID 157); settings: S. cerevisiae mec2-1 strain, stronger effect = higher value
# In short: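 Vehicle-treated cultures served as reference for growth inhibition of compound-exposed mec2-1 yeast.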
# [7] = NCI Yeast Anticancer Drug Screen. Data for the rad14 strain (AID 159);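 also: 0% = growth of vehicle-treated control cultures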; settings: S. cerevisiae rad14 strain growth inhibition, stronger effect = higher value
# In short: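 Readout: yeast growth inhibition, referenced to vehicle-only cultures. Strain bears a defined alteration in DNA damage repair.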
# [8] = NCI Yeast Anticancer Drug Screen. Data for the sgs1 mgt1 strain (AID 161);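 also: 0% = growth of cultures given vehicle only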; settings: S. cerevisiae sgs1 mgt1 strain, stronger effect = higher value
# In short: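 Read-out: growth inhibition vs vehicle controls. Cells: mutant yeast strain deficient in DNA damage repair.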
# [9] = NCI Yeast Anticancer Drug Screen. Data for the cln2 rad14 strain (AID 165);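 also: 0% = growth equal to vehicle treated cultures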; settings: S. cerevisiae cln2 rad14 strain, stronger effect = higher value
# In short: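 Each compound was tested on cln2 rad14 yeast. Inhibition of growth was calculated against vehicle-exposed controls.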
# [10] = NCI Yeast Anticancer Drug Screen. Data for the bub3 strain (AID 167); settings: S. cerevisiae bub3 mutant strain, stronger effect = higher value
# In short: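 Part of a panel of yeast mutants defective in DNA damage repair or cell cycle regulation. Each strain is grown with compound, and inhibition is calculated relative to solvent-treated cultures.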
# [11] = NCI Yeast Anticancer Drug Screen. Data for the wt2 strain (AID 169);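 also: 0% = growth of vehicle-treated yeast cultures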; settings: S. cerevisiae wt2 strain growth inhibition, stronger effect = higher value
# In short: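 Inhibition of yeast growth was determined after compound treatment, normalised to controls receiving only vehicle.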
# [12] = NCI Yeast Anticancer Drug Screen. Data for the mlh1 strain (AID 171);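 also: 0% = growth of vehicle-treated control cultures of the same strain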; settings: S. cerevisiae mlh1 strain growth inhibition, stronger effect = higher value
# In short: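 Vehicle-normalised growth inhibition of a repair- or checkpoint-altered yeast strain following compound treatment.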
# [13] = NCI Yeast Anticancer Drug Screen. Data for the sgs1 strain (AID 173);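 also: 0% = growth of vehicle-only control cultures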; settings: S. cerevisiae sgs1 mutant, stronger effect = higher value
# In short: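 Screen format: yeast with repair or checkpoint alterations, compound exposure, growth read relative to vehicle.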
# [14] = NCI Yeast Anticancer Drug Screen. Data for the mlh1 rad18 strain (AID 175); settings: S. cerevisiae mlh1 rad18 strain growth inhibition, stronger effect = higher value
# In short: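 Vehicle-treated cultures served as the reference for growth inhibition in a yeast strain carrying DNA damage repair alterations exposed to each compound.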
# [15] = NCI Yeast Anticancer Drug Screen. Data for the rad18 strain (AID 177); settings: S. cerevisiae rad18 mutant growth inhibition, stronger effect = higher value
# In short: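 Test articles were incubated with altered yeast defective in DNA damage repair. Results are given as inhibition of growth versus vehicle.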
# [16] = NCI Yeast Anticancer Drug Screen. Data for the CLN2oe strain (AID 163);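 also: 0% = growth of vehicle-only control cultures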; settings: S. cerevisiae CLN2oe strain, stronger effect = higher value
# In short: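 Inhibition relative to vehicle-treated yeast is reported. Cells: strain with genetic alteration in cell-cycle control, grown with compound.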
# [17] = at 5.0 µM (retest, dose inferred, filed as 0.5)
# [18] = at 50.0 µM (retest, dose inferred, filed as 5.0)
smiles,measurement,setting,value
O=C1OC(CCl)CN1/N=C/c1ccc([N+](=O)[O-])o1 (stereo unspecified),growth inhibition,[1]; at 1.2 µM,-36%
same,growth inhibition,[1]; at 3.7 µM,-11%
same,growth inhibition,[1]; at 11.0 µM,19%
same,growth inhibition,[1]; at 33.0 µM,54%
same,growth inhibition,[1]; at 100.0 µM,88% (active)
same,growth inhibition,[2]; at 1.2 µM,-2%
same,growth inhibition,[2]; at 3.7 µM,2%
same,growth inhibition,[2]; at 11.0 µM,14%
same,growth inhibition,[2]; at 33.0 µM,21%
same,growth inhibition,[2]; at 100.0 µM,54%
same,growth inhibition,[3]; at 1.2 µM,-3%
same,growth inhibition,[3]; at 3.7 µM,-17%
same,growth inhibition,[3]; at 11.0 µM,14%
same,growth inhibition,[3]; at 33.0 µM,47%
same,growth inhibition,[3]; at 100.0 µM,73% (active)
same,growth inhibition,[4]; at 1.2 µM,-3%
same,growth inhibition,[4]; at 3.7 µM,-8%
same,growth inhibition,[4]; at 11.0 µM,-3%
same,growth inhibition,[4]; at 33.0 µM,1%
same,growth inhibition,[4]; at 100.0 µM,25%
same,growth inhibition,[5]; at 1.2 µM,-10%
same,growth inhibition,[5]; at 3.7 µM,-8%
same,growth inhibition,[5]; [17],19%
same,growth inhibition,[5]; at 11.0 µM,3%
same,growth inhibition,[5]; at 33.0 µM,45%
same,growth inhibition,[5]; [18],78% (active)
same,growth inhibition,[5]; at 50.0 µM,21.7%
same,growth inhibition,[5]; at 100.0 µM,80% (active)
same,growth inhibition,[6]; at 1.2 µM,-4%
same,growth inhibition,[6]; at 3.7 µM,-3%
same,growth inhibition,[6]; [17],9%
same,growth inhibition,[6]; at 11.0 µM,0%
same,growth inhibition,[6]; at 33.0 µM,7%
same,growth inhibition,[6]; [18],76% (active)
same,growth inhibition,[6]; at 50.0 µM,44.2%
same,growth inhibition,[6]; at 100.0 µM,19%
same,growth inhibition,[7]; at 1.2 µM,-7%
same,growth inhibition,[7]; at 3.7 µM,0%
same,growth inhibition,[7]; at 11.0 µM,14%
same,growth inhibition,[7]; at 33.0 µM,38%
same,growth inhibition,[7]; at 100.0 µM,71% (active)
same,growth inhibition,[8]; [17],35%
same,growth inhibition,[8]; [18],89% (active)
same,growth inhibition,[8]; at 50.0 µM,71.9% (active)
same,growth inhibition,[9]; [17],4%
same,growth inhibition,[9]; [18],73% (active)
same,growth inhibition,[9]; at 50.0 µM,47.1%
same,growth inhibition,[10]; at 1.2 µM,-8%
same,growth inhibition,[10]; at 3.7 µM,-4%
same,growth inhibition,[10]; [17],1%
same,growth inhibition,[10]; at 11.0 µM,-5%
same,growth inhibition,[10]; at 33.0 µM,2%
same,growth inhibition,[10]; [18],70% (active)
same,growth inhibition,[10]; at 50.0 µM,10%
same,growth inhibition,[10]; at 100.0 µM,16%
same,growth inhibition,[11]; at 1.2 µM,2%
same,growth inhibition,[11]; at 3.7 µM,2%
same,growth inhibition,[11]; at 11.0 µM,20%
same,growth inhibition,[11]; at 33.0 µM,54%
same,growth inhibition,[11]; at 100.0 µM,90% (active)
same,growth inhibition,[12]; at 1.2 µM,-9%
same,growth inhibition,[12]; at 3.7 µM,-4%
same,growth inhibition,[12]; at 11.0 µM,-1%
same,growth inhibition,[12]; at 33.0 µM,14%
same,growth inhibition,[12]; at 100.0 µM,69%
same,growth inhibition,[13]; at 1.2 µM,-6%
same,growth inhibition,[13]; at 3.7 µM,9%
same,growth inhibition,[13]; at 11.0 µM,49%
same,growth inhibition,[13]; at 33.0 µM,83% (active)
same,growth inhibition,[13]; at 100.0 µM,95% (active)
same,growth inhibition,[14]; [17],66%
same,growth inhibition,[14]; [18],92% (active)
same,growth inhibition,[14]; at 50.0 µM,87.9% (active)
same,growth inhibition,[15]; at 1.2 µM,45%
same,growth inhibition,[15]; at 3.7 µM,72% (active)
same,growth inhibition,[15]; at 11.0 µM,91% (active)
same,growth inhibition,[15]; at 33.0 µM,95% (active)
same,growth inhibition,[15]; at 100.0 µM,96% (active)
Cc1c(C(=O)C(=O)c2ccccc2)c(C)c(C(=O)C(=O)c2ccccc2)c(C)c1C(=O)C(=O)c1ccccc1,growth inhibition,[1]; at 1.2 µM,-4%
same,growth inhibition,[1]; at 3.7 µM,-5%
same,growth inhibition,[1]; at 11.0 µM,-7%
same,growth inhibition,[1]; at 33.0 µM,-17%
same,growth inhibition,[1]; at 100.0 µM,-14%
same,growth inhibition,[2]; at 1.2 µM,0%
same,growth inhibition,[2]; at 3.7 µM,1%
same,growth inhibition,[2]; at 11.0 µM,-1%
same,growth inhibition,[2]; at 33.0 µM,-4%
same,growth inhibition,[2]; at 100.0 µM,-5%
same,growth inhibition,[3]; at 1.2 µM,0%
same,growth inhibition,[3]; at 3.7 µM,-1%
same,growth inhibition,[3]; at 11.0 µM,-3%
same,growth inhibition,[3]; at 33.0 µM,-5%
same,growth inhibition,[3]; at 100.0 µM,-17%
same,growth inhibition,[4]; at 1.2 µM,-2%
same,growth inhibition,[4]; at 3.7 µM,-2%
same,growth inhibition,[4]; at 11.0 µM,-5%
same,growth inhibition,[4]; at 33.0 µM,-21%
same,growth inhibition,[4]; at 100.0 µM,-9%
same,growth inhibition,[5]; at 1.2 µM,-11%
same,growth inhibition,[5]; at 3.7 µM,-21%
same,growth inhibition,[5]; [17],11%
same,growth inhibition,[5]; at 11.0 µM,-29%
same,growth inhibition,[5]; at 33.0 µM,-12%
same,growth inhibition,[5]; [18],86% (active)
same,growth inhibition,[5]; at 50.0 µM,54.1%
same,growth inhibition,[5]; at 100.0 µM,-19%
same,growth inhibition,[6]; at 1.2 µM,-2%
same,growth inhibition,[6]; at 3.7 µM,1%
same,growth inhibition,[6]; [17],18%
same,growth inhibition,[6]; at 11.0 µM,-1%
same,growth inhibition,[6]; at 33.0 µM,-3%
same,growth inhibition,[6]; [18],90% (active)
same,growth inhibition,[6]; at 50.0 µM,61.4%
same,growth inhibition,[6]; at 100.0 µM,-11%
same,growth inhibition,[7]; at 1.2 µM,-2%
same,growth inhibition,[7]; at 3.7 µM,-3%
same,growth inhibition,[7]; at 11.0 µM,-4%
same,growth inhibition,[7]; at 33.0 µM,-8%
same,growth inhibition,[7]; at 100.0 µM,-13%
same,growth inhibition,[8]; [17],-5%
same,growth inhibition,[8]; [18],86% (active)
same,growth inhibition,[8]; at 50.0 µM,75.7% (active)
same,growth inhibition,[16]; at 1.2 µM,1%
same,growth inhibition,[16]; at 3.7 µM,-5%
same,growth inhibition,[16]; at 11.0 µM,-5%
same,growth inhibition,[16]; at 33.0 µM,-10%
same,growth inhibition,[16]; at 100.0 µM,-13%
same,growth inhibition,[9]; [17],94% (active)
same,growth inhibition,[9]; [18],84% (active)
same,growth inhibition,[9]; at 50.0 µM,63.1%
same,growth inhibition,[10]; at 1.2 µM,-2%
same,growth inhibition,[10]; at 3.7 µM,0%
same,growth inhibition,[10]; [17],97% (active)
same,growth inhibition,[10]; at 11.0 µM,-2%
same,growth inhibition,[10]; at 33.0 µM,-8%
same,growth inhibition,[10]; [18],91% (active)
same,growth inhibition,[10]; at 50.0 µM,56.4%
same,growth inhibition,[10]; at 100.0 µM,-16%
same,growth inhibition,[12]; at 1.2 µM,1%
same,growth inhibition,[12]; at 3.7 µM,1%
same,growth inhibition,[12]; at 11.0 µM,1%
same,growth inhibition,[12]; at 33.0 µM,-3%
same,growth inhibition,[12]; at 100.0 µM,-8%
same,growth inhibition,[14]; [17],9%
same,growth inhibition,[14]; [18],87% (active)
same,growth inhibition,[14]; at 50.0 µM,72.5% (active)
same,growth inhibition,[15]; at 1.2 µM,-3%
same,growth inhibition,[15]; at 3.7 µM,-4%
same,growth inhibition,[15]; at 11.0 µM,-6%
same,growth inhibition,[15]; at 33.0 µM,-13%
same,growth inhibition,[15]; at 100.0 µM,-20%
